Drawing on the supplement of paper PMC6555819, this text covers PBM binding z-score for 18 sequences.

The subject of the assay is LXRa:RXRa (NR concentration 270 nM, RXRa partner concentration 90 nM). As to the kind of experiment: PBM binding z-score (relative to random genomic background probes); higher = stronger binding; sequences stand for … in GC…GCGATTGACAGCGTAGAATGAAGG
The procedure, abridged: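 Regression normalization was applied to scanned fluorescence from custom Agilent 4×180K protein-binding microarrays. Before scanning, arrays were incubated 1 h with ligand-free nuclear receptor dimers, and binding was detected with antibodies against each partner (one per run). Binding z-scores use the random background probes as reference.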
TAGCCTAGGTCATTCAGGGGCCAGTCTAGAAAGC gave a PBM binding z-score of 3.65.

TCTCCTAGGTCAGTTGGTCAGCTAACGAGCTGCC: the PBM binding z-score worked out at 1.17.

Sequence ATCGAAAGGTCGTGAGGTGAGTGTACAGAAAGGC gave a PBM binding z-score of 4.05. The same measure for CGTCAAAGTTCAAGGTAACGGAACAGAAAGCAGC: 5.59. Sequence ACTATTAGTTGAGACGAGGGCAAACGATAGGTTG returned a PBM binding z-score of 0.212. As to TCGAGTAGGTTAGGGGCTTTCAGAATGGCGTCGA, the PBM binding z-score worked out at 0.172. In turn, CGAGCTAGGTCAAGGACAGTGAATCTCCGCACGC gave a PBM binding z-score of 2.03.

Sequence ATCTCTAGGTAAGAAGTTCAGTGAAAGAGAGGAC returned a PBM binding z-score of 0.566.

TTACCAAGGGGAGCTGAGGTCGTTGATCCAACTC showed a PBM binding z-score of 0.173. Turning to ACAGACAGTTGAGTGAAGGTAACTCAGCTGGACG, the PBM binding z-score was -0.141. TCTCGGAGGACACGTAAGGTCAGAGCTCGACATC gave a PBM binding z-score of 3.03.

For ATCTCTAGGTAACAAGTTAAGTGAAAGAGAGGAC, the PBM binding z-score was 0.557. With CTCGAAAAGTCGTGCTCAGGTGAGTATACCAAAC, the PBM binding z-score turned out to be 0.378. As to TGAATGAGGTTATAAGCTCAGGGAACGTTGCAAA, the PBM binding z-score came out at 0.975. As for AGAATGAGGTTATAAAGATCAGGGAATTGCGGTC, the PBM binding z-score turned out to be 1.31. For the sequence CAAACTAGGTCACCGGAAGGTCAACGTCCGCATG, the PBM binding z-score is 6.05. As for ATAGGTAGGTTAGCTGGGGTCATTCAGACTAGGC, the PBM binding z-score was 5.76. With TCTATTAGTTGACTAGGGCAACCGAAACAGCGGA, the PBM binding z-score is 0.805.
